Several values for one entry are separate records, joined by “and”; a condition that tells them apart may be missing. Identical values can stand only once. Compounds without any hit were thinned out: in the full panel of roughly 83,000, 20% have a hit.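 Single-dose data. Exposure time 48 hours. Values below 10 considered active.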 A number with no mark means an inactive call. Activity calls are given as the source filed them.
How the values were obtained:
Assay in all cases: NCI-60 one-dose screen, 48 h (100 = growth as untreated, 0 = no growth, -100 = all killed)
Details in all cases: 10 µM unless noted
[1] = tested on: DU-145 prostate
[2] = tested on: K-562 leukemia
[3] = tested on: MALME-3M melanoma
[4] = tested on: MDA-MB-231 breast
[5] = tested on: RXF 393 renal
[6] = tested on: SF-268 CNS
[7] = tested on: SF-295 CNS
[8] = tested on: SF-539 CNS
[9] = tested on: UACC-257 melanoma
[10] = tested on: M14 melanoma

Row | Structure (SMILES) | growth [1] | growth [2] | growth [3] | growth [4] | growth [5] | growth [6] | growth [7] | growth [8] | growth [9] | growth [10]
1 | O=c1[nH]c(=S)[nH]n1C(=S)n1[nH]c(=S)[nH]c1=O | 110% | 98.8% | 102% | 111% | 95.6% | 103% | 97.8% | 110% | 108% | 105%
2 | COc1ccc(S(=O)(=O)c2ccc(F)cc2)cc1 | 113% | 115% | 93% | 94.2% | 138% | 101% | 116% | 111% | 93.8% | 101%
3 | Cc1cc(O)c(C(C)C)cc1N=O | 108% and 104% | 99.6% | 113% and 108% | 83.3% and 100% | 112% and 113% | 99.7% and 96.1% | 98.8% and 121% | 98.7% and 101% | 103% and 97.1% | 104%
4 | NNC(=O)Nc1ccccc1 | 106% | 102% | 99.6% | 91.2% | 108% | 100% | 96.3% | 97% | 108% | 107%
5 | COC(=O)c1nc(=S)[nH]c(C(=O)OC)c1C(=O)c1ccc(OC)cc1 | 117% | 106% | 97.5% | 100% | 108% | 112% | 99.6% | 99.3% | 109% | 108%
6 | Cc1cc2ccccc2c2cc3ccccc3cc12 | 107% | 95.4% | 86.9% | 79.9% | 97.7% | 100% | 96.9% | 92.6% | 99.6% | 85.1%
7 | CS(=O)(=O)c1nsc(N)n1 | 109% | 98.7% | 101% | 106% | 108% | 100% | 104% | 102% | 84.9% | 104%
8 | O=C(O)C#Cc1ccc(Cl)cc1 | 109% | 88.5% | 104% | 100% | 108% | 104% | 99.7% | 102% | 87.3% | 98.2%
9 | CC(=O)c1cc2ccccc2o1 | 112% | 97.9% | 107% | 99.9% | 119% | 106% | 103% | 89% | 114% | 99.5%
10 | CN(C=O)c1ccccc1 | 103% | 97.7% | 87.3% | 84.6% | 105% | 103% | 92.8% | 92.9% | 103% | 95.8%
11 | CCCCCCCCCCCCCCCCC(=O)O | 107% | 89.5% | 98.3% | 105% | 99.5% | 102% | 104% | 106% | 101% | 104%
12 | OCc1cccc(F)c1 | 3.58% (active) | 99.4% | 106% | 89.6% | 67.8% | 97.4% | 72.3% | 111% | 101% | 94.9%
13 | COc1ccc(/C=N/NC(N)=S)cc1 | 110% | 106% | 94.4% | 101% | 95.8% | 104% | 106% | 103% | 102% | 96.3%
14 | CC1(C)OC(=O)C(=Cc2ccc(C#N)cc2)C(=O)O1 | 109% and 107% | 101% and 96.7% | 110% and 99.3% | 113% and 123% | 102% | 104% and 102% | 103% and 97.7% | 111% and 105% | 72.2% and 96.3% | 106% and 105%
15 | OCCSc1ccc(Cl)cc1 | 125% and 107% | 112% and 136% | 117% and 83.8% | 115% and 99.5% | 114% and 108% | 124% and 101% | 94.9% and 101% | 108% and 91.7% | 114% and 97.2% | 107% and 94.2%
16 | O=C1C2=C(Nc3cc(Cl)ccc3N2)OC1c1c[nH]c2ccc(COc3ccccc3)cc12 (stereo not given) | 73.7% | 79.7% | 74% | 59.5% | 43.9% | 30.4% | 33.5% | 53.8% | 80.3% | 94.2%
17 | CC(C)(C)OC(=O)NCCc1ccc(N)cc1 | 103% | 101% | 95.8% | 85.6% | 115% | 96.3% | 99.2% | 107% | 98.2% | 104%
18 | CCCCNC(=O)c1ccccc1C | 104% | 103% | 87.4% | 103% | 94.8% | 101% | 94.6% | 107% | 100% | 90.4%
19 | Nc1nc(-c2ccccn2)cc(-c2cc(-c3ccccn3)nc(N)n2)n1 | 119% | 114% | 109% | 102% | 105% | 106% | 102% | 103% | 112% | 100%
20 | CC1CC(O)CC(C)(C)C1.CC1CC(O)CC(C)(C)C1.CC1CC(O)CC(C)(C)C1.CC1CC(O)CC(C)(C)C1.[Ti] (stereo not given) | 121% | 98.2% | 103% | 96.2% | 112% | 115% | 102% | 107% | 113% | 96%
21 | COc1ccc(CCO)cc1 | 110% | 82.9% | 92.1% | 102% | 105% | 105% | 103% | 101% | 96.4% | 103%
22 | N=c1sc2ccccc2n1CC(=O)O | 110% | 108% | 110% | 102% | 113% | 98.7% | 98% | 101% | 89.7% | 95.7%
23 | C/C=C(/C(=O)NC(N)=O)C(C)C | 105% | 109% | 106% | 114% | 171% | 87.2% | 108% | 115% | 104% | 93.9%
24 | Nc1c(Cl)cc2c(c1Br)C(=O)c1ccccc1C2=O | 121% | 83.5% | 132% | 83.3% | 110% | 108% | 104% | 84.6% | 108% | 108%

Reference: PubChem BioAssay (NCI)
